BaF3 tox = reduces parental Ba/F3 cell viability, JAK2V617F counter-screen; CellTiter-Glo ATP luminescence; inhibition, % at 5.6 µM; 220,000 tested, 1.1% active; AID 1486;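 active = inhibition above a per-campaign cutoff, the mean inhibition of all tested compounds plus 3 SD, cut at about 27% in these data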;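 note: 0% = DMSO wells and 100% = JAK Inhibitor I control wells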
Ba/F3 V617F tox = reduce viability of Ba/F3 cells dependent on JAK2V617F; Ba/F3 EpoR-JAK2V617F viability, ATP luminescence; inhibition, % at 5.6 µM; 220,000 tested, 1.1% active; AID 1446;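 active = inhibition above the campaign mean plus 3 SD over all tested compounds, cut at about 24% in these data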;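 note: cytokine-independent growth of Ba/F3 cells driven by EpoR plus mutant JAK2; 0% = DMSO-treated cells and 100% = JAK inhibitor I control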
APP transl inh = APP translation inhibition; SH-SY5Y APP 5'UTR-luciferase reporter, luminescence; 190,000 tested, 0.82% active; inhibition, % at 2 µM; AID 1285;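 active = inhibition above a set limit, derived from the sample mean plus 3 SD, cut at about 45% in these data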
KLF5 inhibitor = kruppel-like factor 5 inhibition; inhibition, % at 5 µM; 290,000 tested, 0.23% active; DLD-1 KLF5 promoter-luciferase reporter, luminescence;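 active = inhibition above a per-plate limit of that plate's mean compound inhibition plus 3 SD, cut at about 60% in these data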;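 note: 0% = DMSO wells and 100% = LY294002 at 200 µM; higher means less KLF5 promoter-driven luciferase light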
IEC-6 tox = kills IEC-6 intestinal cells in KLF5 counter-screen; IEC-6 cytotoxicity, luminescence viability; inhibition, % at 5 µM; 290,000 tested, 0.78% active; AID 1825;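 note: 0% = plate median of test compound wells and 100% = cytotoxic reference compound wells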
IEC-6 cytotox cf = IEC-6 cytotoxicity, confirmation assay. shares compounds with IEC-6 tox. IEC-6 rat intestinal epithelial viability, luminescence. inhibition, % at 5 µM. 1,900 tested, 63% active. AID 1907;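 note: 0% = vehicle and 100% = reference cytotoxic drug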
* = called active by the depositor; / = not tested or not shown. A selection: hits, their analogues and other compounds. The true share with any hit is near 1.9%. Cut-off read from the data, not from the text of the source, unless noted: active = inhibition above about 22%; inactive = the rest.

SMILES	BaF3 tox	Ba/F3 V617F tox	APP transl inh	KLF5 inhibitor	IEC-6 tox	IEC-6 cytotox cf
Cc1[nH]c2ccccc2c1CN1CCC(Cc2ccccc2)CC1	7	13	5	-1	6	/
O=C(CSc1nnnn1C1CC2CCC1C2)Nc1ccnc2ccccc12 (stereo unspecified)	63*	68*	17	21	36*	16
Oc1cccc(Nc2c3ccccc3nc3ccccc23)c1	/	/	/	-5	35*	36*
CCNS(=O)(=O)c1ccc(CCC(=O)NCc2ccccn2)cc1	/	/	/	-9	3	/
COc1ncccc1C(=O)N1CCCC(N2CCN(c3cccc(Cl)c3)CC2)C1 (stereo unspecified)	/	/	/	-28	-2	/
COc1nn(-c2ccccc2)c(=O)c(Cl)c1Cl	/	/	/	-7	100*	23*
Cc1cc(C)c(S(=O)(=O)N2CCN(C(=O)CN3C(=O)NC4(CCCC4)C3=O)CC2)c(C)c1	/	/	/	-2	0	/
COc1ccc(C2=NOC(C(=O)NCc3cccs3)C2)cc1OC (stereo unspecified)	76*	87*	/	41	52*	51*
CCCCn1c(N)c(N(Cc2ccccc2OC)C(=O)CSCC(=O)Nc2cccc(C)c2)c(=O)[nH]c1=O	/	/	/	-31	-7	/
Cc1ccc(Nc2nc(C)c(CCC(C)C)c(=O)[nH]2)cc1	5	2	-11	-1	-5	/
Cc1ccc(Nc2nc(=O)c3cccnc3s2)cc1	7	0	-68	-39	37*	39*
COc1cc(/C=N/Nc2snc(SC)c2C#N)ccc1O	62*	73*	83*	20	45*	45*
COc1ccc(/C=C/CN2CCN(CCc3ccccc3)C(CCO)C2)cc1 (stereo unspecified)	6	-1	10	-1	-3	/
CC1=Nc2cc(C(=O)NCCN3CCOCC3)ccc2Sc2c(C)ccc(C)c21	/	/	/	14	33*	32*
c1ccc2nc3c(nc2c1)c1ccccc1n3CCN1CCOCC1	77*	84*	-13	-111	23*	10
COC(=O)Nc1ccc(S(=O)(=O)N2CCCc3cccc(O)c32)cc1	12	4	1	-7	16	/
O=C(CSc1n[nH]c(-c2ccccn2)n1)Nc1ccc(F)cc1	/	/	/	22	13	/
Cn1cccc1/C=C1\SC(=Nc2ccc(O)cc2)NC1=O	87*	89*	/	46	90*	66*
O=C(COCC(=O)N1CCOCC1)N1CCOCC1	9	0	-5	-17	-6	/
COc1ccc(N(CC(=O)Nc2cccc(N(C)S(C)(=O)=O)c2)S(=O)(=O)c2ccccc2)cc1Cl	3	5	-16	-5	16	/
Cc1ccc(Nc2nc(N)nc(-c3oc4ccccc4c3C)n2)cc1	76*	76*	92*	58	83*	79*
N#CC1=C(N)Oc2cc(N)ccc2C1c1cccc(F)c1 (stereo unspecified)	/	/	/	38	51*	42*
O=C(O)c1ccc(N/N=C/c2cccc(C(F)(F)F)c2)cc1	/	/	/	-138	32*	37*
Cc1c(O)ccc(C(=O)CN2CCN(Cc3ccc4c(c3)OCO4)CC2)c1O	-2	6	-4	7	60*	4
O=S(=O)(Nc1cccc2ncccc12)c1cccs1	3	-1	43	8	100*	102*
SMILES	BaF3 tox	Ba/F3 V617F tox	APP transl inh	KLF5 inhibitor	IEC-6 tox	IEC-6 cytotox cf
O=C(N/N=C/c1c(O)ccc2ccccc12)c1ccc[n+](CCO)c1	-2	1	0	-14	0	/
O=[N+]([O-])c1ccc(Cl)c(C2Nc3cccc4cccc(c34)N2)c1	103*	100*	5	17	70*	35*
CC(C)(C)NC(=O)COC(=O)c1ccccc1OCC(=O)Nc1ccc(Br)cc1	-1	-3	-11	0	-1	/
COc1ccc(/C=C(/NC(=O)c2ccco2)C(=O)N2CCCC2=O)cc1	5	-2	18	-3	-1	/
CCCC(=O)C1=C(O)C(C(=O)OC)C(C)(C)CC1=NCCc1ccccc1 (stereo unspecified)	/	/	/	-25	-4	/
O=C(NN(c1ccccc1)c1ccccc1)c1ccc([N+](=O)[O-])o1	5	4	-18	-7	27*	15
O=C(Nc1cccnc1)c1ccco1	6	1	26	-8	-4	/
O=C(Cn1ccc2ccccc2c1=O)NCC(=O)N1CCCCC1	/	/	/	-32	-4	/
Cn1c(Cl)cnc1C1CC(=O)c2cc(Cl)ccc2O1 (stereo unspecified)	50*	55*	27	-10	70*	9
CCOC(=O)c1[nH]c(C)c(C(=O)Nc2ccc(F)cc2)c1C	-1	-6	-18	-43	1	/
COc1ccc(OC)c(-c2cc(-c3cccnc3)nc(N)c2C#N)c1	45*	84*	/	30	35*	52*
CCOc1ccc(/C=N/NC(=O)c2cc3c(OC)cc(OC)c(OC)c3[nH]2)cc1	/	/	/	-5	7	/
CC(=O)c1coc2c1cc(O)c1ccccc12	2	-4	-30	-72	0	/
Cc1cccc(NC(=O)CSc2nc3ccccc3nc2N2CCCC2)c1	/	/	/	-10	32*	5
CC(C)OC(=O)Nc1ccc2c(c1)N(C(=O)N1CCN(C)CC1)c1ccccc1CC2	29*	25*	/	-55	35*	21
CC(C)(C)c1ccc(-n2nc(C#N)c(Cl)cc2=O)cc1	-11	15	94*	11	52*	11
CN(c1ccccc1)S(=O)(=O)c1ccc(NC(=O)c2nc(S(C)(=O)=O)ncc2Cl)cc1	/	/	/	23	95*	3
COc1cc(CC(=O)OCC(=O)c2ccc3c(c2)OCCO3)cc(OC)c1OC	79*	72*	94*	42	88*	56*
Cc1csc2ncnc(NC3CCN(Cc4ccccc4)CC3)c12	61*	55*	/	-26	23*	14
CCOC(=O)c1[nH]c(C)c(C(=O)NCC2CCCO2)c1C (stereo unspecified)	5	-2	-12	11	2	/
C[C@@H]1C[C@H](O)c2cc(Cl)ccc2N1	4	0	-11	-31	1	/
CC(C)c1nnc(NC(=O)CC(C)c2ccccc2)s1 (stereo unspecified)	/	/	/	-48	-1	/
CCO[C@@H]1OC(C(=O)NCc2ccccc2)=C[C@H](C2CC2)[C@H]1CCCO	0	4	2	7	4	/
COc1ccc(-c2c(-c3cc(OC)c(OC)c(OC)c3)noc2C)cn1	/	/	/	55	80*	54*
COc1cc(Oc2nc(C(F)(F)F)nc3ccccc23)ccc1C=O	/	/	/	-7	0	/
SMILES	BaF3 tox	Ba/F3 V617F tox	APP transl inh	KLF5 inhibitor	IEC-6 tox	IEC-6 cytotox cf
Cc1cnc(NC(=O)CC(C)c2ccccc2)s1 (stereo unspecified)	/	/	/	28	33*	23*
COc1ccccc1N1CCN(C(=O)c2ccc(Cl)c(S(=O)(=O)N3CCOCC3)c2)CC1	/	/	/	11	4	/
Cc1cc(=O)oc2cc(OCCc3ccccc3)ccc12	/	/	/	-132	44*	22*
COc1cccc(C(=O)Nc2ccc3c(cc2=O)[C@@H](NC(C)=O)CCc2cc(OC)c(OC)c(OC)c2-3)c1	/	/	/	-6	46*	39*
COc1cccc(CC2(CO)CCN(S(=O)(=O)c3ccc(OC)cc3OC)CC2)c1	/	/	/	-14	-10	/
Cc1ccc(CSCC(=O)NCc2ccco2)cc1	9	4	4	-22	-2	/

Bioassay records as filed in PubChem BioAssay.
